Some test systems named below: SK-MEL-2 melanoma; EKVX NSCLC; SN12C renal; UO-31 renal; TK-10 renal; ACHN renal; CCRF-CEM leukemia; MOLT-4 leukemia; SR leukemia; RPMI-8226 leukemia; OVCAR-8 ovarian; OVCAR-5 ovarian; OVCAR-4 ovarian; SK-OV-3 ovarian; IGROV1 ovarian; OVCAR-3 ovarian; HS 578T breast; NCI/ADR-RES ovarian; A498 renal; CAKI-1 renal.
Common to all, as to assay: NCI-60 one-dose screen, 48 h (100 = growth as untreated, 0 = no growth, -100 = all killed)
Common to all, as to details: 10 µM unless noted

Compounds without any hit were thinned out: in the full panel of roughly 83,000, 20% have a hit.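 In brief: 96-well plates, 48 h treatment, single concentration, percent growth endpoint.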 A number with no mark means an inactive call. Activity calls are given as the source filed them. Rule for the calls: active = growth percent below 10; inactive = the rest.

On to `C=C1C(=O)O[C@H]2[C@H]1CC/C(COC(=O)NCc1ccc(Cn3c(=O)sn(CCCC)c3=O)cc1)=C\CC[C@@]1(C)O[C@@H]21`, for which the growth with SK-MEL-2 melanoma was 81.5%; with EKVX NSCLC, 91.1%; in the assay with SN12C renal, 49.5%; in the assay with UO-31 renal it was 3.12% (active); with TK-10 renal, 14.7%; in the assay on ACHN renal it was 15.2%. The growth with CCRF-CEM leukemia is -22.4% (active); with MOLT-4 leukemia, 1.1% (active); in the assay on SR leukemia, 17.2%; in the assay with RPMI-8226 leukemia, -15.8% (active); in the assay on OVCAR-8 ovarian, 65.4%; with OVCAR-5 ovarian, 71.9%. Also, the growth was 29.2% in the assay with OVCAR-4 ovarian; 107% with SK-OV-3 ovarian; 36.4% in the assay on IGROV1 ovarian; -28.6% (active) with OVCAR-3 ovarian; 78.2% in the assay on HS 578T breast; 103% in the assay on NCI/ADR-RES ovarian.

As for `O=C(NC1CCCCCC1)c1ccc2c(=O)n3c(nc2c1)CCCCC3`, the growth is 112% with SK-MEL-2 melanoma; 107% in the assay with EKVX NSCLC; 97.8% in the assay on SN12C renal; 99.8% in the assay with UO-31 renal; 104% in the assay on TK-10 renal; 108% with ACHN renal. The growth is 99.5% in the assay with A498 renal; 98.8% in the assay on CCRF-CEM leukemia; 128% with MOLT-4 leukemia; 116% with SR leukemia; 87% in the assay with RPMI-8226 leukemia; 101% in the assay with OVCAR-8 ovarian. Moreover, the growth with OVCAR-5 ovarian is 111%; in the assay with OVCAR-4 ovarian it was 76.2%; in the assay with SK-OV-3 ovarian, 108%; with IGROV1 ovarian, 94.2%; in the assay with OVCAR-3 ovarian, 110%; with NCI/ADR-RES ovarian, 91.3%.

For the molecule `CCOc1ccccc1NC(=O)CCC(=O)OC`, the growth in the assay on SK-MEL-2 melanoma is 121%; with EKVX NSCLC it was 94.3%; in the assay with SN12C renal it was 108%; with UO-31 renal, 81.8%; in the assay with TK-10 renal, 98.7%; with ACHN renal it was 106%. Further, the growth with A498 renal was 100%; in the assay with CCRF-CEM leukemia, 108%; with MOLT-4 leukemia, 94.8%; in the assay with SR leukemia, 97.8%; with RPMI-8226 leukemia, 104%; with OVCAR-8 ovarian it was 119%. In addition, the growth with OVCAR-5 ovarian was 110%; in the assay on OVCAR-4 ovarian, 95.4%; with SK-OV-3 ovarian, 103%; with IGROV1 ovarian, 100%; in the assay with OVCAR-3 ovarian it was 108%; in the assay with NCI/ADR-RES ovarian, 113%.

As to `COc1cc(NC(=O)c2cncnc2Nc2ccc3c(ccn3Cc3cccc(F)c3)c2)cc(OC)c1`, the growth was 66.7% in the assay with SK-MEL-2 melanoma; 85.3% in the assay with EKVX NSCLC; 67.4% with SN12C renal; 37.9% in the assay with UO-31 renal; 76.8% in the assay on TK-10 renal; 54% in the assay on ACHN renal. Further, the growth is 34.8% in the assay on CAKI-1 renal; 26.4% in the assay with CCRF-CEM leukemia; 19.8% in the assay on MOLT-4 leukemia; 19.7% with SR leukemia; 65.8% in the assay with OVCAR-8 ovarian; 71.7% in the assay with OVCAR-5 ovarian. In addition, the growth is 95.1% with OVCAR-4 ovarian; 67% in the assay on SK-OV-3 ovarian; 50.8% in the assay on IGROV1 ovarian; 23% in the assay with OVCAR-3 ovarian; 42.1% with NCI/ADR-RES ovarian.

`COc1ccc(-c2ccc(-c3ccc(C(=N)N)nc3)s2)cc1`: the growth is 88.3% in the assay on SK-MEL-2 melanoma; 38.8% in the assay with EKVX NSCLC; -78.9% (active) with SN12C renal; -96.8% (active) with UO-31 renal; -65.8% (active) in the assay on TK-10 renal; -100% (active) in the assay on ACHN renal. Moreover, the growth is 94.3% in the assay with A498 renal; -43.4% (active) in the assay on CCRF-CEM leukemia; -53.7% (active) in the assay with MOLT-4 leukemia; 0.29% (active) in the assay with SR leukemia; -41.1% (active) with RPMI-8226 leukemia; -17.4% (active) with OVCAR-8 ovarian. Also, the growth is -73.1% (active) in the assay on OVCAR-5 ovarian; -79.7% (active) in the assay with OVCAR-4 ovarian; 89.2% in the assay with SK-OV-3 ovarian; -84.3% (active) in the assay on IGROV1 ovarian; -87.1% (active) in the assay with OVCAR-3 ovarian; -47.5% (active) with HS 578T breast. The growth in the assay on NCI/ADR-RES ovarian is 25.5%.
